Assay results published in PubChem BioAssay AID2551 (National Center for Advancing Translational Sciences (NCATS), 2010).
About 17,000 (5.5%) of roughly 310,000 compounds were called active. Not shown: some 11% with an inconclusive outcome. The call rests on the fitted dose curve; in most records, active means well fitted inhibition curve with a large enough effect; inconclusive means small, poorly fitted or top-dose-only effect, or effect the other way; inactive means no such curve, though single readings can be large or run the other way. Shown is part of a subset that was picked to be rich in actives.

What follows are compounds tested against Nuclear receptor ROR-gamma (Mus musculus) (UniProt P51450) (assay: qHTS for inhibitors of ROR gamma transcriptional activity). Conditions: Drosophila S2 Gal4-RORgamma UAS-luciferase reporter, 20 h; series mostly up to 53.6 µM; activity change, negative = inhibition: at the top concentration.
Method in brief: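 Using a luciferase readout, inhibitors were identified by reduced reporter activity in Drosophila cells coexpressing a copper-inducible Gal4–ROR gamma fusion and UAS-driven Photinus luciferase, incubated 20 hr after 700 uM copper sulfate.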
Further: nearly all actives have a fitted effect of over 60% in size.
On the % scale 0 is the no-effect control and ±100 the full control effect; potency means the concentration at half of the fitted maximal effect.

Chain of Nuclear receptor ROR-gamma (Mus musculus) (P51450 whole entry, looked up, the tested form may be a part): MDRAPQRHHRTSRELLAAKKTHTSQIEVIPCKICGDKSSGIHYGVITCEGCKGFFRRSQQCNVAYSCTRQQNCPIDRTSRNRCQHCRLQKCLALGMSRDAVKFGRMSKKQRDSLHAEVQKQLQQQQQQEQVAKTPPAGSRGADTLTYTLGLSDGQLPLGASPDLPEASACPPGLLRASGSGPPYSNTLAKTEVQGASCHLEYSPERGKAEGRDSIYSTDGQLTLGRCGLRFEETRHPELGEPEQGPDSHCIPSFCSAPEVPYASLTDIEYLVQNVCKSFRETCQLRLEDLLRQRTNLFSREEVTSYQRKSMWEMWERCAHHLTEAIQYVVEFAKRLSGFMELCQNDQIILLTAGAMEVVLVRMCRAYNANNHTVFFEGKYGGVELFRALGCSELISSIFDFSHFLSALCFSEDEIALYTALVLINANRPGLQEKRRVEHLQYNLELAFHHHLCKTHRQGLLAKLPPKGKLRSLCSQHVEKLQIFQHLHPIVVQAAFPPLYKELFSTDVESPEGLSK

| Compound | Potency | activity change, negative = inhibition |
| --- | --- | --- |
| COc1ccc(-c2csc(-c3cccs3)n2)cc1OC |  | 10.3% (inactive) |
| CC(=O)Cc1nsc(NC(=O)c2csc3c2CCCC3)n1 |  | 25% (inactive) |
| CCOc1cc2[nH]c(=S)n(Cc3ccc(C(=O)NCCOC)cc3)c(=O)c2cc1OCC |  | -43.7% (inactive) |
| C=CCn1c(=S)[nH]c2scc(-c3ccco3)c2c1=O | 1.58 µM (active) |  |
| Cc1ccc(NC(=O)CSc2cccc3cccnc23)c(C)c1 | 10 µM (active) |  |
| CCOC(=O)NN1C(=O)c2ccccc2NC1c1cccc(O)c1 (stereo not given) |  | 16.3% (inactive) |
| CCOc1cccc(-c2nnc(SCC(=O)NC3CC3)n2C)c1 |  | -31.3% (inactive) |
| CCC(Cc1ccccc1)NS(=O)(=O)c1ccc2c(c1)NC(=O)CS2 (stereo not given) |  | 17.2% (inactive) |
| COc1ccc(-c2nnc(SCC(=O)c3cccs3)o2)c(OC)c1 |  | 31.9% (inactive) |
| O=C(/C=C/c1ccc(Cl)cc1Cl)c1cccnc1 | 2.82 µM (active) |  |
| Cc1cccc(N=C2NC(=O)/C(=C/c3cn(C)c4ccccc34)S2)c1 | 12.6 µM (active) |  |
| Cc1nc2ccccc2c(=O)n1Cc1ccc([N+](=O)[O-])cc1 |  | -3.36% (inactive) |
| COc1cccc2sc(NNC(=O)c3nc4ccccc4s3)nc12 | 3.55 µM (active) |  |
| O=C(CN1C(=O)c2cccnc2Oc2ccc(Cl)cc21)Nc1ccc(F)cc1 |  | 7.92% (inactive) |
| CC(C)n1c(-c2ccncc2)n[nH]c1=S | 12.6 µM (active) |  |
| CCOc1ccc(N(CC(=O)Nc2cccc(OC)c2)S(C)(=O)=O)cc1 |  | 5.74% (inactive) |
| O=C(CN1CCN(c2ccccc2)CC1)Nc1ccc(F)cc1 |  | 21.6% (inactive) |
| COc1cc(N=Cc2c(O)[nH]c3ccccc23)cc(OC)c1OC |  | -6.6% (inactive) |
| COc1ccc(CNC(=O)Cc2ccc(-c3ccccc3)cc2)cc1OC |  | 42.9% (inactive) |
| O=C(Nc1cccnc1Cl)c1cc(-c2ccccc2O)on1 |  | 23.6% (inactive) |
| COc1cc2[nH]c(=O)n(Cc3ccc(C(=O)NC4CCN(Cc5ccccc5)CC4)cc3)c(=O)c2cc1OC |  | 6.06% (inactive) |
| Cc1cc(-c2n[nH]c(=S)n2-c2ccc(C)c(C)c2)no1 |  | 6.4% (inactive) |
| CCOc1ccc2[nH]c3nc(SCC(=O)NC4CCCC4)nnc3c2c1 |  | -11.8% (inactive) |
| O=c1c2ccccc2nc2n1C1(CCCCC1)Cc1ccccc1-2 |  | 13.3% (inactive) |
| O=C(N/N=C/c1cccnc1)c1ccc(NC(=O)c2ccc(F)cc2)cc1 |  | -2.69% (inactive) |
| COc1ccc(C(=O)NC(=S)NNC(=O)c2c(-c3ccccc3)noc2C)cc1 | 6.31 µM (active) |  |
| CN1CCN(C(=O)C(=O)c2cn(CC(=O)N3CCCC3)c3ccccc23)CC1 |  | 0.0969% (inactive) |

| Compound | Potency | activity change, negative = inhibition |
| --- | --- | --- |
| CC1(C)c2[nH]c3ccccc3c2C[C@H]2C(=O)N(N)CC(=O)N21 |  | 6.7% (inactive) |
| Cc1cc(C)n(CCC(=O)N2CCN(S(=O)(=O)c3ccc(C)c(C)c3)CC2)n1 |  | -23.4% (inactive) |
| C=CCOc1ccccc1/C=N/NC(=O)Cc1ccccc1 |  | -31.9% (inactive) |
| COc1ccc(CNS(=O)(=O)c2cc(-c3cc(C)no3)ccc2C(C)C)cc1 |  | 31.8% (inactive) |
| Cc1cccc(OCCNC(=S)NC(=O)c2cccnc2)c1 | 10 µM (active) |  |
| N#Cc1cc([N+](=O)[O-])ccc1NCC1CCCO1 (stereo not given) |  | -1.01% (inactive) |
| CCOC(=O)C1CCCN(CCSc2ccc(C)cc2)C1 (stereo not given) |  | -23% (inactive) |
| CN(C)c1cccc(C(=O)N2CCC(n3nccc3NC(=O)C3CCOC3)CC2)c1 (stereo not given) |  | -3.44% (inactive) |
| Cc1ccc(S(=O)(=O)NCC2CCC(C(=O)N3CCOCC3)CC2)cc1 (stereo not given) |  | 1.41% (inactive) |
| CCc1ccc2[nH]c(=O)c(Cc3ccccc3)c(O)c2c1 |  | 14.8% (inactive) |
| CN(c1ccccc1)S(=O)(=O)c1ccc(C(=O)NCCc2ccccc2)cc1 |  | 27.7% (inactive) |
| COc1ccccc1Oc1nc(-c2cccnc2)nc2ccccc12 |  | -19.1% (inactive) |
| COc1ccc(-c2csc(N3CCN(Cc4ccc5c(c4)OCO5)CC3)n2)cc1 |  | -0.746% (inactive) |
| COc1ccc(Cl)cc1C(=O)NCC#N |  | -15% (inactive) |
| COc1ccc(-c2nc(N)ncc2-c2ccc(Cl)cc2)c(O)c1 |  | 12.3% (inactive) |
| O=C1CSC(=S)N1/N=C/c1ccc(O)c([N+](=O)[O-])c1 | 8.91 µM (active) |  |
| CC(C)c1ccc(NC(=O)NC2CCCCC2)cc1 |  | 2.06% (inactive) |
| CN1CCN(c2ccccc2NC(=O)COc2ccc(C3CCCCC3)cc2)CC1 |  | -22.9% (inactive) |
| O=C(NCc1cccc(Cl)c1)C1CCN(c2nnc(N3CCCC3=O)s2)CC1 |  | 11% (inactive) |
| Cn1c(=O)cc(OCC(=O)N2CCN(c3ccccc3F)CC2)c2ccccc21 |  | -6.44% (inactive) |
| COc1ccc(CCNC(=O)CSCc2ccc(Br)cc2)cc1OC |  | 38.4% (inactive) |
| CCOc1ccc(C(=O)Nc2ccc(CN3CCOCC3)cc2)cc1Cl |  | 9.74% (inactive) |
| Cc1sc2ncn(CC(=O)NCCCC(=O)N(C)Cc3ccccc3)c(=O)c2c1C |  | 33.8% (inactive) |
| Cc1ccc(NC(=S)N(CCN2CCCCC2)Cc2ccco2)cc1C | 10 µM (active) |  |
| O=C(Cc1nc2ccccc2[nH]c1=O)c1ccc(Cl)cc1 |  | 32.2% (inactive) |
| Cc1ccc(-c2nnc(SCC(=O)N/N=C/c3cccs3)n2-c2ccc(C)cc2)cc1 | 17.8 µM (active) |  |
| Nc1nnnn1/N=C/c1cccc(Br)c1 |  | 6.51% (inactive) |

| Compound | Potency | activity change, negative = inhibition |
| --- | --- | --- |
| CC1=CC(C)(C)NC(=S)N1c1ccccc1 | 3.16 µM (active) |  |
| COc1ccc(CCn2c(-c3ccco3)nc3nc4ccccc4nc32)cc1OC |  | -7.43% [at 10 µM] (inactive) |
| Cc1cnc(CN(C)C(=O)C2CCC(=O)N(CCc3cccc(F)c3)C2)[nH]1 (stereo not given) |  | -3.15% (inactive) |
| CCc1ccc(NC(=O)CS(=O)CC(=O)NCCCc2ccccc2)cc1 (stereo not given) |  | -11.9% (inactive) |
| Cc1cc(-c2nnc(SCC(=O)Nc3ccc(F)cc3)n2N)n[nH]1 |  | -19% (inactive) |
| COC(=O)CSc1nc2ccccc2c(=O)n1Cc1ccccc1 |  | -3.52% (inactive) |
| CCC(C)(C)n1nnnc1C(c1ccc(OC)c(OC)c1)N1CCN(C(=O)c2ccco2)CC1 (stereo not given) |  | -1.65% (inactive) |
| c1ccc2[nH]c(-c3nc4ccccc4[nH]3)nc2c1 | 10 µM (active) |  |
| COc1ccc(-c2nc(CS(=O)(=O)CC(=O)NCc3cccc(Br)c3)c(C)o2)cc1 |  | -4.95% (inactive) |
| Cn1c(NC(=O)c2ccccc2)nc2ccccc21 | 1 µM (active) |  |
| CC(C)c1ccc(NC(=S)NNc2ccc(Cl)c(C(=O)O)c2)cc1 |  | -2.28% (inactive) |
| CN1CCN(NC(=O)Nc2ccc(Br)cc2)CC1 |  | 16.6% (inactive) |
| C=CC[n+]1c(-c2ccc(C)cc2)csc1NNC(=O)Nc1ccccc1 | 14.1 µM (active) |  |
| C=CCc1c(C)nc2cc(-c3ccccc3)[nH]n2c1=O |  | -22.1% (inactive) |
| COC(=O)c1cc(NC(=O)c2ccco2)ccc1N1CCOCC1 |  | 9.85% (inactive) |
| C/C(=N\NC(=O)c1nc(C)cc(C)n1)c1ccccc1 |  | 4.85% (inactive) |
| COCc1c(C(=O)N/N=C(\C)c2ccncc2)nnn1-c1nonc1N |  | 6.85% (inactive) |
| O=C(c1ccc(Cl)cc1)n1cnc2ccccc21 |  | -14.8% (inactive) |
| C=CCn1cnc2scc(-c3ccccc3)c2c1=O |  | 16% (inactive) |
| COc1ccc(CCNS(=O)(=O)c2ccc(F)cc2)cc1OC |  | 18.7% (inactive) |
| COc1ccc(N(Cc2cc3ccc(C)cc3[nH]c2=O)S(=O)(=O)c2ccccc2)cc1 |  | 27.2% (inactive) |
| CN(CCNC(=O)c1cc2c(-c3ccccc3F)nn(C)c2s1)C1CCCCC1 |  | -20.2% (inactive) |
| COC(=O)c1sc(-c2ccc(C(C)(C)C)cc2)cc1NC(=O)/C=C/C(=O)O | 12.6 µM (active) |  |
| CCc1ccc(OCC2c3cc(OC)c(OC)cc3CCN2C(C)=O)cc1 (stereo not given) |  | -7.5% (inactive) |
| Cc1cccc(NC(=O)CCN2CC(C)CC(C)C2)c1 (stereo not given) |  | -3.81% (inactive) |
| CC(Sc1nnc(COc2ccccc2)n1-c1ccccc1)C(=O)O (stereo not given) |  | -6.73% (inactive) |
| CCOC(=O)N1CCN(S(=O)(=O)N2CCCC(C(=O)NCCCN3CCC(C)CC3)C2)CC1 (stereo not given) |  | -6.51% (inactive) |

| Compound | Potency | activity change, negative = inhibition |
| --- | --- | --- |
| O=C(CN1CCOC1=O)N1CCCC(Nc2ccc(F)c(F)c2)C1 (stereo not given) |  | 28.4% (inactive) |
| O=C(CCN1CCN(c2ccccc2)CC1)NNC(=S)Nc1ccccc1 | 10 µM (active) |  |
| CCOCCCNc1nc(-c2ccccc2)nc2ccccc12 |  | 24.9% [at 1.91 µM] (inactive) |
| CCOc1ccc(C(=O)Nc2ccc(S(=O)(=O)Nc3cc(C)on3)cc2)cc1 |  | 30% (inactive) |
| O=C(CCCCCn1c(=S)[nH]c2cc3c(cc2c1=O)OCO3)N1CCN(c2ccc(F)cc2)CC1 | 4.47 µM (active) |  |
| COC(=O)C1(C)CC1(c1ccccc1)c1ccccc1 (stereo not given) |  | 28% (inactive) |
| CN(CC(=O)Nc1ccc(Cl)cc1)C(=O)CNC(=O)c1ccc2ccccc2c1 |  | 30.7% (inactive) |
| C=CCN1C(=O)C2(OCCCO2)c2cccc(Cl)c21 |  | 8.79% (inactive) |
| COc1cccc(/C=N/Nc2ccc(Cl)nn2)c1 |  | -7.53% (inactive) |
| CCOc1ccccc1NS(=O)(=O)c1c[nH]c(C(=O)OC)c1 |  | -1.36% (inactive) |
| O=C(NC(=O)c1ccccc1)NC(=O)c1ccccc1 |  | -17.4% (inactive) |
| O=S(=O)(Oc1ccccc1C(=S)N1CCOCC1)c1ccc(Cl)cc1 |  | -1.78% (inactive) |
| Cc1ccc(S(=O)(=O)N(Cc2ccccc2)c2ccccn2)cc1[N+](=O)[O-] |  | 34.1% (inactive) |
| CCOc1ccccc1N1CN(Cc2ccccc2)CNC1=S | 4.47 µM (active) |  |
| Oc1ccc(/C=N/NC2=NCCCCC2)c(O)c1 | 11.2 µM (active) |  |
| COc1ccc(/C=N/OCc2ccccc2C#N)c(OC)c1 |  | 15.5% (inactive) |
| CCOC(=O)C1(CCOC)CCN(Cc2cc3ccccc3s2)CC1 |  | -12.6% (inactive) |
| COc1ccc(-c2csc(NC(=O)CCCc3cccs3)n2)cc1 |  | 22.6% (inactive) |
| c1ccc(-n2nnnc2-c2cccnc2)cc1 |  | 3.95% (inactive) |
| C=CCNC(=O)c1ccc(C)c(Br)c1 |  | 5.36% [at 0.365 µM] (inactive) |
| S=c1[nH]ccn1-c1ccc(Cl)cc1 | 3.55 µM (active) |  |
| CCN(CC)CCn1cnc2c1c(=O)[nH]c(=O)n2Cc1ccccc1 |  | 26% (inactive) |
| Cn1nccc1C(=O)N1CCCC(C(=O)c2ccc(Oc3ccccc3)cc2)C1 (stereo not given) |  | 41.3% (inactive) |
| Cc1ccc(C(=O)NCC(=O)NCc2cc(=O)n(C)c(=O)n2C)cc1 |  | -10.6% (inactive) |
